Screening results (PubChem BioAssay)
G9a block – qHTS Assay for Inhibitors of Histone Lysine Methyltransferase G9a. Histone-lysine N-methyltransferase EHMT2 (Homo sapiens), Q96KQ7. G9a H3K9 monomethylation, AlphaScreen, 2 h. Potency, µM (series often up to 102 µM), for the others: at the top dose activity, negative = inhibition, usual class: inhibitors. 350,000 compounds, 8.8% hits. AID 504332, 2011; note: % is set by controls: 0 for no effect and ±100 for the full control effect; nearly all actives have a fitted effect of over 75% in size
Target sequence (Q96KQ7 913-1193 limits assumed): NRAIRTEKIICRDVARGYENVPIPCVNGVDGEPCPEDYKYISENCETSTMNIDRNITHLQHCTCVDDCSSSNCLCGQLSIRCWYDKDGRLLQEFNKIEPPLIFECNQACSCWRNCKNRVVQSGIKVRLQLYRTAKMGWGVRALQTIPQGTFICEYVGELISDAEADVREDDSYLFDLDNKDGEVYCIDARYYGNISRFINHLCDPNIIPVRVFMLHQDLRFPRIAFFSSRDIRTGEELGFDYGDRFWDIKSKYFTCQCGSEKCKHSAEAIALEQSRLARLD
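Quantitative HTS format: methyltransferase activity on a biotin-tagged H3K9 peptide is measured by AlphaScreen, using a rabbit anti-monomethyl-H3K9 antibody with streptavidin donor and anti-IgG acceptor beads. Final levels are 20 nM enzyme, 500 nM peptide, 20 uM SAM; 2 h RT.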
BAZ2B block – qHTS Assay for Inhibitors of BAZ2B; AlphaScreen BAZ2B-H3K14Ac peptide displacement; Potency, µM (doses to about 114 µM), for inactives: at the highest dose activity change, negative = inhibition, usual class: inhibitors; 360,000 compounds, 4.4% hits; Bromodomain adjacent to zinc finger domain protein 2B (Homo sapiens), Q9UIF8; note: % is set by controls: 0 for no effect and ±100 for the full control effect; nearly all actives have a fitted effect of over 60% in size
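Inhibition is scored as reduced AlphaScreen emission. The BAZ2B/b-H3(5-23)K14Ac complex (50 nM each) in PBS pH 7.4, 0.01% Tween-20 meets compound (up to 110 uM) for 30 min at RT before bead addition.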
JMJD2A Tudor inh – qHTS Assay for Inhibitors of JMJD2A-Tudor Domain. AlphaScreen JMJD2A-Tudor / H3K4me3 peptide binding. Potency, µM (doses to about 114 µM), without a hit: top-dose activity change, negative = inhibition, hits mostly inhibitors. 390,000 compounds, 4.4% hits; note: % is set by controls: 0 for no effect and ±100 for the full control effect; nearly all actives have a fitted effect of over 50% in size
HP1b binding inh – HTS for Inhibitors of HP1-beta Chromodomain Interactions with Methylated Histone Tails; AlphaScreen HP1-beta / biotin-H3K9me3 peptide binding; Potency, µM (top dose mostly 114 µM), inactives show at the top dose activity change, negative = inhibition, most hits filed as inhibitors; Chromobox protein homolog 1 (Homo sapiens), P83916; 390,000 compounds, 0.56% hits; AID 540317, 2011; note: nearly all actives have a fitted effect of over 70% in size
Target sequence (P83916 whole entry, looked up): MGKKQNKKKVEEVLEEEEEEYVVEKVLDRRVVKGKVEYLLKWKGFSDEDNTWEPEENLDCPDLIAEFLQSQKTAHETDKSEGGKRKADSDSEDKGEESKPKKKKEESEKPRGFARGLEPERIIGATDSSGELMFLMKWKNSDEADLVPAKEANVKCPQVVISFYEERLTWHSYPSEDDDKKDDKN
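Compound inhibition of the preformed complex between 50 nM HP1-beta and 50 nM biotinylated H3K9me3 peptide was read by AlphaScreen. Buffer was PBS pH 7.4 with 0.01% Tween-20. Incubations ran 30 min at room temperature, with 10 ug/mL donor/acceptor beads.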
Sfp PPTase inh – qHTS Assay for Inhibitors of Bacillus subtilis Sfp phosphopantetheinyl transferase (PPTase); Potency, µM, without a hit: largest response in the series, negative = inhibition, most hits filed as inhibitors; 310,000 compounds, 3.5% hits; 4'-phosphopantetheinyl transferase ffp (Bacillus subtilis), Q9F4F7; Biochemical Sfp PPTase activity, qHTS;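 note: the enzyme is Sfp with the accession as filed and its product quenches rhodamine fluorescence; 0% = enzyme reaction without inhibitor and -100% = no enzyme wells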
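Reaction rates are the 30-min fluorescence difference (ex 525, em 598 nm) in wells containing 15 nM Sfp, 5 uM rhodamine-CoA and 12.5 uM BHQ-2-YbbR at pH 7.6 with 10 mM MgCl2.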
L3MBTL1 block – qHTS Assay for the Inhibitors of L3MBTL1; Lethal(3)malignant brain tumor-like protein 1 (Homo sapiens), Q9Y468; AlphaScreen L3MBTL1–H3K9me1 peptide binding; Potency, µM (top dose mostly 57.1 µM), without a hit: at the top dose activity, negative = inhibition, usual class: inhibitors; 230,000 compounds, 0.66% hits; note: % is set by controls: 0 for no effect and ±100 for the full control effect; nearly all actives have a fitted effect of over 60% in size
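L3MBTL1 (50 nM) pre-complexed 30 min with biotinylated H3(1-15)K9me1 peptide (75 nM), then compounds added for 30 min at room temperature; AlphaScreen streptavidin donor/nickel chelate acceptor beads (10 ug/mL final) read after 30 min dark incubation.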
Numbers without * were called inactive; u = inconclusive; x = no result shown; ! = not confirmed by another sample; [ ] = dose if it differs, or a comment. An excerpt weighted towards active compounds, which were near 12% of everything screened. Calls come from the whole dose curve; as a rule, active = well fitted curve in the direction sought with a large enough effect; inconclusive = small, poorly fitted or top-dose-only effect, or another doubt; inactive = no such curve, though single readings can be large; an effect the other way counts as inactive or inconclusive. Potency is the fitted concentration of half-maximal effect.

SMILES | G9a block | BAZ2B block | JMJD2A Tudor inh | HP1b binding inh | Sfp PPTase inh | L3MBTL1 block
CCOC(=O)c1c(C)n(Cc2ccco2)c2c1cc(O)c1ccccc12 | 16µM* | -11% | -18% | 7% | u | x
COc1ccc(CNCCc2ccc(Cl)cc2Cl)cc1 | 25% | 9% | -2% | 22% | -2% | 3%
O=C(OCC(=O)c1ccc([N+](=O)[O-])cc1)/C(=C/c1ccc(Cl)cc1)NC(=O)c1ccccc1 | 7.9µM* | -11% | -13% | 44% | u | -9%
C=CCn1c(O)c(C(CC)=Nc2cccc(C(=O)O)c2)c(=O)[nH]c1=O | u | -30% | -10% | 50% | -9% | -20%
CN1CCC[C@@H]1c1cccnc1 | -43%[59 µM] | x | x | x | 22% | x
Cc1ccc(S(=O)(=O)Oc2ccccc2C=C2C(=O)N(C)C(=O)N(C)C2=O)cc1 | x | 0% | 0% | 46% | 79µM* | x
CC1=C2C[C@H]3[C@@H](CC=C4C[C@@H](O)CC[C@@]43C)[C@@H]2CC[C@]12O[C@@H]1C[C@H](C)CN[C@H]1C2C (stereo partly specified) | 7%[59 µM] | x | x | x | 17% | x
CN(C(=O)Cc1ccc(Cl)c(Cl)c1)[C@@H](CN1CCCC1)c1cccc(OCC(=O)O)c1 | x | x | x | x | -2% | x
O=[N+]([O-])c1cc(I)c(O)c(I)c1 | 6%[59 µM] | x | x | x | 11% | x
CCOc1ccc(N=C2SCCCN2C)cc1 | 3.5µM* | -4% | u | 5% | -2% | -1%
COc1ccc(CC(=O)Nc2ccc(C#N)c(Cl)c2)cc1S(=O)(=O)N1CCOCC1 | 40µM* | u | -10% | 18% | 50µM* | x
C[N+]1=C2CCCCCN2C(O)(c2ccccc2)C1 (stereo unspecified) | 32µM* | -2% | 45µM* | 11% | -15% | 6%
CCCN1CCc2cc(O)cc3c2[C@H]1Cc1ccc(O)c(O)c1-3 | 1.1µM* | x | 13µM* | 11µM* | x | x
Cn1ccnc1 | 11%[12.7 µM] | x | x | x | x | x
Cc1cc(C=C2C(=O)N(C)C(=S)N(C)C2=O)c(C)n1C1CCCCC1 | 35µM* | u | -36% | 7% | u | -14%
CCOC(=O)Cn1c(-c2ccccc2)ccc(C#N)c1=O | 9%[59 µM] | 43% | 48% | 91% | 7% | 29%
CCc1ccccc1N1C(=O)/C(=C/c2ccc(N3CCN(C)CC3)o2)C(=O)NC1=S | u | u | 56µM* | u | -7% | -2%
CCN1C(=O)c2ccccc2Sc2ccc(NC(=O)c3ccc(C)c(F)c3)cc21 | 2%[59 µM] | 1% | u | 25%[57 µM] | x | x
C[C@]12[C@H](O)CC3C(CC[C@@H]4C[C@@H](O)CC[C@]34C)[C@@]1(O)CC[C@@H]2C1=CC(=O)OC1 (stereo partly specified) | x | x | x | x | 5% | x
CN1CCN(Cc2ccc(Br)s2)CC1 | 4µM* | u | 5.6µM* | u | u | x
Cc1ccccc1-n1c(O)c(/C=N/Nc2nc3c(c(=O)n(C)c(=O)n3C)n2C)c(=O)[nH]c1=S | u | u | u | 3% | 50µM* | -11%
Cc1ccc(OCC(=O)N2CCN(Cc3ccc4c(c3)OCO4)CC2)cc1C | -8%[12.7 µM] | u | -15% | 16% | 7% | 2%
COc1cccc([C@@]2(O)CCCCC2CN(C)C)c1 (stereo partly specified) | x | x | x | x | 17% | x
CCCCC(CC)COP(=O)(OCC(CC)CCCC)OCC(CC)CCCC (stereo unspecified) | 6%[0.501 µM] | 14% | 14% | 33% | x | u
